The campaign covered roughly 1,900 compounds. About 550 (29%) were called active. Rule as the data show it: active = inhibition above about 40%; inactive = the rest. Only a sample is shown.
These molecules were tested against 26S proteasome non-ATPase regulatory subunit 14 (Homo sapiens) (UniProt O00487) (assay: inhibition of 26S proteasome subunit Rpn11 – biochemical, fluorescence polarization, single concentration, confirmation (AID 602318)). Conditions: purified human 26S proteasome, Ub4-pepOG fluorescence polarization; at 20 µM; active compounds read high; proteasome pretreated with epoxomicin.
Chain of 26S proteasome non-ATPase regulatory subunit 14 (Homo sapiens) (O00487 whole entry, looked up): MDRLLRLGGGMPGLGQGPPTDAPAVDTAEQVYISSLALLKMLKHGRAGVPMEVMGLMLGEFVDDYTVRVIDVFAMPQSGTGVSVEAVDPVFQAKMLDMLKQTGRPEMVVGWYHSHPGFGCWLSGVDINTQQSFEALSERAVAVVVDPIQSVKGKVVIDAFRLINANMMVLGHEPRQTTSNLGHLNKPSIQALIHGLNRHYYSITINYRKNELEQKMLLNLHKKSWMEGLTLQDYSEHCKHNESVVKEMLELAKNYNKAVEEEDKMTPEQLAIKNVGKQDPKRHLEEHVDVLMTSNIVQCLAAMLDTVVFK

| Structure (SMILES) | inhibition |
| --- | --- |
| CC(C)(C)NC(=O)CSC(=Nc1ccccc1F)NC#N | 16.3% (inactive) |
| CSC1=N/C(=C\C=C\c2cccs2)C(=O)S1 | 29.7% (inactive) |
| NC(N)=N/N=C/c1ccc(OCc2ccc(Cl)cc2Cl)cc1 | 37% (inactive) |
| Cc1ccc(NC(=O)CN2CCc3ccccc3C2)cc1 | -8.38% (inactive) |
| Cc1c(N=Nc2ccc(N(C)C)cc2)c(=O)n(-c2ccccc2)n1C | 47.2% (active) |
| Cc1cc(/C=C2/SC(=O)N(CC(=O)N3CCCC3)C2=O)ccc1N1CCOCC1 | 33.9% (inactive) |
| Cc1cc(/C=N/Nc2ccc([N+](=O)[O-])cn2)c(C)n1-c1cccc(C(=O)O)c1 | 19.1% (inactive) |
| COc1cccc(-c2nn(-c3ccccc3)cc2/C=C(\C#N)C(=O)NCCCn2ccnc2)c1 | 53.8% (active) |
| Cc1sc2nc(COC(=O)C(NC(=O)c3ccc(Cl)cc3Cl)C(C)C)[nH]c(=O)c2c1C (stereo not given) | 34.7% (inactive) |
| CCC(C)Cn1c(O)cc2nn(-c3nc4ccccc4s3)c(=O)c-2c1C (stereo not given) | 15.4% (inactive) |
| Cc1c(NC(=O)CSc2cccc3cccnc23)c(=O)n(-c2ccccc2)n1C | 21.1% (inactive) |
| O=C(Nc1ccc(-c2nnc(-c3ccccc3)o2)cc1)c1ccc(Br)o1 | 11.5% (inactive) |
| COc1ccc(NC(=O)Cn2c(-c3ccc(OC)cc3)cn(-c3ccc(C)cc3)c2=O)cc1 | 42.8% (active) |
| O=C(CCS(=O)(=O)c1cccc2nonc12)NCCc1ccccc1Cl | -2.85% (inactive) |
| Cc1cccc(OCc2nnc(SCc3nc4cc(C(F)(F)F)ccc4c(=O)[nH]3)o2)c1 | 57.8% (active) |
| CC(=O)Nc1ccccc1Sc1ccc2c3c(cccc13)C(=O)N(c1ccc(C)cc1)C2=O | 1.98% (inactive) |
| Oc1ccc(/C=N/Nc2nc(-c3ccccc3F)nc3ccccc23)c(O)c1 | 18.3% (inactive) |
| Nc1nonc1-n1nnc(C(=O)N/N=C/c2cc(Br)ccc2O)c1CSC1=NCCS1 | 24.8% (inactive) |
| CN=c1scc(-c2cc(OC)ccc2OC)n1/N=C/c1c(C)[nH]c2ccccc12 | 44.5% (active) |
| Cc1ccc(-c2nnc(-c3ccc(NC(=O)c4cccs4)cc3)o2)cc1 | -12.4% (inactive) |
| Cc1ccc2cc(C#N)c(NCCNC(=S)NCCCN3CCOCC3)nc2c1 | 1.22% (inactive) |
| CC(=O)/C(=N\Nc1ccc(Cl)cc1Cl)Sc1cccc2cccnc12 | 62.9% (active) |
| CC(C)Cn1c(CCC(=O)O)ccc1-c1cccs1 | -26.6% (inactive) |
| Cc1cc(OCC(=O)Nc2nccs2)c2c(C)c(C)c(=O)oc2c1 | 38.8% (inactive) |
| CCOc1ccc(-n2c(O)c(/C=N/c3ccnn3Cc3ccncc3)c3ccccc3c2=O)cc1 | 98.3% (active) |
| CCCCCCCCCCOC(=O)Cn1c(COc2cccc(OC)c2)[n+](C)c2ccccc21 | 7.65% (inactive) |
| Cc1ccc(Nc2ccccc2N)cc1 | 32.8% (inactive) |

| Structure (SMILES) | inhibition |
| --- | --- |
| Oc1c(CN2CCCC2)cc(COCc2ccccc2)c2cccnc12 | 14.7% (inactive) |
| COC1=C/C(=C/c2c(N)n3nc(CC(=O)N4CCOCC4)sc3nc2=O)C=CC1=O | 31.8% (inactive) |
| COc1ccc(CC(=O)Nc2ccc(-c3nnc(-c4ccc(C)cc4)o3)cc2)cc1 | -7.43% (inactive) |
| Cc1ccc(N=Cc2c(O)cc(C)oc2=O)c(C)c1 | 22.8% (inactive) |
| CCOc1ccc(NC(=O)c2ccc(NC(=O)COC(=O)c3ccc(NC(=O)CC#N)cc3)cc2)cc1 | 103% (active) |
| COc1ccc2[nH]c(=O)c(-c3noc(-c4ccc(F)cc4)n3)cc2c1 | 3.41% (inactive) |
| CCCS(=O)(=O)N1CCCC(C(=O)NCc2ccco2)C1 (stereo not given) | -10.1% (inactive) |
| CCOc1ccc(-n2c(O)c(/C=N/Nc3nnc(C)c(=O)[nH]3)c3ccccc3c2=O)cc1 | 38.6% (inactive) |
| O=C(O)c1ccc(NN=CC2=C(N3CCOCC3)/C(=C/c3ccccc3)CC2)cc1 | 48.1% (active) |
| O=C(COc1cccc(F)c1)Oc1ccc(C(=O)c2ccccc2)cc1 | -1.38% (inactive) |
| C=CC[n+]1c(-c2ccc(C)cc2)csc1NNC(=O)Nc1ccccc1 | 9.49% (inactive) |
| CCOc1cc(/C=C2\SC(N3CCCCC3)=NC2=O)ccc1O | 18.3% (inactive) |
| CCOC(=O)N1CCC(NC(=O)C(NS(=O)(=O)c2ccc3c(c2)CCN3C(=O)CC)C(C)C)CC1 (stereo not given) | 4.92% (inactive) |
| Cc1ccc(NC(=O)c2c(NC(=O)CCC(=O)O)sc3c2CCCCC3)cc1 | -3.94% (inactive) |
| CC(=O)c1sc(N/N=C/c2ccc(C(C)C)cc2)nc1C | -9.02% (inactive) |
| CCC/C=C(\CCC)C(NC(=O)Cc1ccccc1)c1ccc(C(=O)OC)cc1 (stereo not given) | -5.68% (inactive) |
| CCNCc1cc2cc(C)ccc2[nH]c1=O | 18.7% (inactive) |
| CCN1CCN(c2cc3nc(C)n(Cc4ccccc4)c(=O)c3cc2NC(=O)c2ccccc2F)CC1 | 17.4% (inactive) |
| COc1cc(/C=C2/SC(=S)N(Cc3ccccc3)C2=O)cc(OC)c1O | 49.8% (active) |
| CCc1ccc(-c2cc(C(=O)NCc3ccco3)c3ccccc3n2)s1 | 40.9% (active) |
| COc1ccc(-n2c(SCC(=O)Nc3sc4c(c3C#N)CCCC4)nnc2-c2ccc(O)cc2)cc1 | 13.9% (inactive) |
| COC(=O)c1ccc(OCC(=O)NC(C)(C)C)cc1 | -8.84% (inactive) |
| CN(C)c1ccc(-n2cccc2/C=C2/SC(=Nc3ccc(F)cc3)NC2=O)cc1 | -10.9% (inactive) |
| CC(C)Oc1ccc(/C=C(\NC(=O)/C=C/c2ccco2)C(=O)NCCc2nc3ccccc3[nH]2)cc1 | 44.1% (active) |
| CN(C)CCOC1c2ccccc2-c2ccccc21 | -6.33% (inactive) |
| CCN1CCCC1CNC(=O)c1cc2c(=O)n(C)c3ccccc3c2n1C (stereo not given) | 2.2% (inactive) |
| N#Cc1ccc(C(=O)Nc2cccc3cccnc23)c(F)c1 | -21.1% (inactive) |

| Structure (SMILES) | inhibition |
| --- | --- |
| O=C(CSc1nc2ccccc2c(=O)[nH]1)Nc1nc(-c2ccc(Br)cc2)cs1 | 129% (active) |
| CCc1ccc(NC(=O)CS(=O)CC(=O)NCCCc2ccccc2)cc1 (stereo not given) | 20.8% (inactive) |
| CC(C)CC1C(=O)N(Cc2cn(Cc3ccco3)nn2)CCS(=O)(=O)N1Cc1ccc(-c2ccc(Cl)c(Cl)c2)cc1 (stereo not given) | 17.1% (inactive) |
| O=C(OCc1cc2ccccc2[nH]c1=O)c1cccnc1 | -8.83% (inactive) |
| CCCOc1ccc(Cn2c(O)cc(=O)[nH]c2=O)cc1 | 20.3% (inactive) |
| COc1ccc(CNC(=O)c2nnn(CC(=O)Nc3cc(C)cc(C)c3)c2N)cc1 | 52.8% (active) |
| Cc1oc2c(C)c3oc(=O)c(CC(=O)N[C@@H](CC(C)C)C(=O)N[C@@H](Cc4ccccc4)C(=O)O)c(C)c3cc2c1C | 26.8% (inactive) |
| CCN(CC)C(=O)CSc1nc2ccccc2n1CC(=O)N1CCN(c2ccccc2OC)CC1 | -7.43% (inactive) |
| C=CCn1c(SCC(=O)NCc2ccccc2)nnc1-c1cc(Br)ccc1O | -6.6% (inactive) |
| COc1ccc(Cl)cc1NC(=O)CCS(=O)(=O)c1ccc(Br)cc1 | 124% (active) |
| Cc1ccc(Nc2nc(Cl)c(C=O)s2)cc1 | 55% (active) |
| C/C(=N/Nc1nc(-c2ccccc2)c(CC(=O)O)s1)c1ccccc1 | 34% (inactive) |
| Cc1nc2ccccc2nc(=O)c1NNc1ccc([N+](=O)[O-])cc1 | 24% (inactive) |
| CCOc1cc(/C=C2\SC(N3CCCC(C)C3)=NC2=O)ccc1O (stereo not given) | 11.7% (inactive) |
| C=CCn1c(=S)[nH]c2scc(-c3ccco3)c2c1=O | 0.26% (inactive) |
| COc1cccc(/C=C(/CC(=O)Nc2ccc(N3CCOCC3)cc2)c2nc3ccccc3s2)c1 | 57.2% (active) |
| O=C1NC(=O)C2C1C(c1ccc([N+](=O)[O-])cc1)=NN2Cc1ccccc1 (stereo not given) | 29.9% (inactive) |
| Cc1nc2ccc(C(=O)N3CCSCC3)cc2s1 | -7.54% (inactive) |
| CCCCCCSc1ccc([C@@H]2[C@H]3C(=O)N(CC)C(=O)[C@H]3[C@]3(C(=O)OC)CCCCN23)cc1 | 33.6% (inactive) |
| COc1cccc(NC(=O)C(C)Oc2ccccc2)c1 (stereo not given) | -12.2% (inactive) |
| N#Cc1c(-c2cccs2)nc(SCC(=O)c2ccc(Br)cc2)[nH]c1=O | 46% (active) |
| CC1CCN(c2ccc3c(c2)S(=O)(=O)c2cc(C(=O)O)ccc2C3=O)CC1 | 30.4% (inactive) |
| Cc1nc2ccccc2n1C(=O)N1CCOCC1 | -9.96% (inactive) |
| CS(=O)(=O)c1ccc2c(c1)SC1=NC(=O)/C(=C/c3ccco3)C(=N)N12 | 46.2% (active) |
| O=C(CSc1cccc2cccnc12)N/N=C/c1cccnc1 | 32.7% (inactive) |
| C=CC1=C(C(=O)O)N2C(=O)[C@@H](NC(=O)/C(=N/OCC(=O)O)c3csc(N)n3)[C@H]2SC1 | 66.5% (active) |

Reference: PubChem BioAssay AID602318 (Sanford-Burnham Center for Chemical Genomics, 2012)
